Bioassay records from PubChem BioAssay.
Compounds with a hit are over-represented: about 6.7% of the library has one in this group of screens.
Anthrax LF prot – Bacillus anthracis LF protease inhibitors, primary screen, biochemical, multiplex microsphere, MLPCN library. AID 588501, 2011. multiplex microsphere protease cleavage assay. actives 0.12% (n = 360,000). inhibition, % at 10 µM. Lethal factor (Bacillus anthracis), P15917; further: plate controls were buffer without enzyme for full effect and enzyme alone for no effect
BoNT F protease – BoNT/F light chain protease inhibitors, primary screen, biochemical, flow cytometry, MLPCN library; inhibition, % at 10 µM; Multiplex microsphere protease cleavage assay; actives 0.22% (n = 360,000); in the data active means inhibition above about 35%, passing the limit was not always enough; inconclusive means no clear call, values can overlap the other calls; further: plate controls were buffer without enzyme for full effect and enzyme alone for no effect
BoNT-A LC inh2 – BoNT/A light chain protease inhibitors, primary screen, biochemical, flow cytometry, MLPCN library | Botulinum neurotoxin type A light chain protease (Clostridium botulinum A str. ATCC 3502) | AID 588499, 2011 | actives 0.17% (n = 360,000) | multiplex microsphere protease substrate cleavage | inhibition, % at 10 µM; further: plate controls were buffer without enzyme for full effect and enzyme alone for no effect
GDH-TPI inh – GDH-TPI coupling enzyme inhibitors, primary screen, artefact control for M. tuberculosis FBA inhibitor project, biochemical, absorbance, full deck; AID 588335, 2011; GDH-TPI coupled enzyme counterscreen, NADH absorbance; inhibition, % at 4.8 µM; actives 1.2% (n = 360,000); in the data active means inhibition above about 30%;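 further: 0% = DMSO wells and 100% = wells lacking the enzyme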
Autofluor counter – flagged as autofluorescent in microsphere protease counterscreen | compound autofluorescence counterscreen, microsphere flow cytometry; active compounds read high | fluorescence intensity (test concentration not listed) | actives 3.1% (n = 360,000); in the data active means fluorescence intensity above about 16000; inconclusive means no clear call, values can overlap the other calls
FBA Mtb inh – Mtb FBA enzyme inhibitors, primary screen, biochemical, fluorescence, strain H37Rv | Fructose-bisphosphate aldolase (Mycobacterium tuberculosis (strain ATCC 25618 / H37Rv)), … | purified M. tuberculosis FBA, fluorescence read-out | inhibition, % at 1 µM | actives 2.3% (n = 360,000) | AID 588726, 2011; in the data active means inhibition above about 27%;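 further: 0% = vehicle and 100% = reference inhibitor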
Target sequence (P9WQA3 whole entry, looked up): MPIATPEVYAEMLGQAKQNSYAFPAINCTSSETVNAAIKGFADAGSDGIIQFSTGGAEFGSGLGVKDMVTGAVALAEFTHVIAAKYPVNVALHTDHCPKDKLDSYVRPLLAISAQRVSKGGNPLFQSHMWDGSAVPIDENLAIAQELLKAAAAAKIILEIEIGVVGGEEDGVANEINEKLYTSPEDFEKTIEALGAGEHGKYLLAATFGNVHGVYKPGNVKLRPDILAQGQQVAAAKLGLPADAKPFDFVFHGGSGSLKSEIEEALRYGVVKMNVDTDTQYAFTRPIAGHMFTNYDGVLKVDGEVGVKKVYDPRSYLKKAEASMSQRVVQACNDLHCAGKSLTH
Numbers without * were called inactive; ? = inconclusive; . = no result given. Unless noted, no stated cut-off is given here; in the data, active means inhibition above about 30%; inconclusive means no clear call, values can overlap the other calls; inactive means below that.

SMILES	Anthrax LF prot	BoNT F protease	BoNT-A LC inh2	GDH-TPI inh	Autofluor counter	FBA Mtb inh
N#Cc1nc(-c2ccc(OCc3ccc(Cl)cc3)cc2)oc1NCCCn1ccnc1	-5	-14	-1	2	2786	1
Cc1[nH]c2ccccc2c1/C=N\NC(=O)c1ccco1	-2	-1	0	57*	4534	-3
COc1ccc(N=c2cc(-c3ccc(O)cc3)oc3ccccc23)cc1	-2	-6	0	8	2538	-5
CC(=O)Nc1cccc(NC(=O)CCCC(=O)O)c1	1	3	?	-7	18707*	8
O=C(OCCCN1CCCC1)C1(c2ccccc2)CCCC1	-2	-5	?	-1	24071*	1
CCOc1ccc(NC(=O)C2CCCN(c3c(CC)c(C)nc4ncnn34)C2)cc1 (stereo not drawn)	-16	-16	1	0	3096	0
COc1cc(NC(=O)CCl)ccc(=O)c1	-4	-6	0	42*	2904	3
CC(c1ccco1)N(C(=O)c1ccccc1NS(=O)(=O)c1ccc(Cl)c([N+](=O)[O-])c1)c1ccccn1 (stereo not drawn)	1	7	3	32*	9618	3
CC(CNC(=O)CCS(=O)(=O)c1ccc2c(c1)oc(=O)n2C)c1ccccc1 (stereo not drawn)	1	2	-1	-3	6240	0
O=S(=O)(c1ccccc1)N1CCC(N2CCCCCC2)CC1	-3	-8	0	2	7109	3
Cc1c(OCC(=O)NC(Cc2ccc(Cl)cc2)C(=O)O)ccc2c(-c3ccccc3)cc(=O)oc12 (stereo not drawn)	9	-1	0	18	4986	4
O=c1[nH]c(SCc2ccc(Cl)cc2)nc2c1CCC2	-2	?	0	-7	4262	2
Cc1oc2ccc(OC(=O)N3CCOCC3)cc2c1C(=O)OC(C)C	-5	-5	-2	-3	23451*	0
CC(=O)Nc1cc(-c2ccccc2F)cn2c(-c3ccccc3)cnc12	-3	4	0	-4	3522	5
CC(/C=N/n1c(-c2cccnc2)n[nH]c1=S)=C\c1ccco1	-4	-5	0	.	6029	.
COc1ccc(/C=N/Nc2cc(=O)n(C)c(=O)n2C)cc1OC	0	-29	-2	34*	2057	13
CCOC(=O)c1oc2ccccc2c1NC(=O)CN1CCN(C)CC1	-1	-7	0	0	4929	2
CC(=O)OCC[n+]1c(C)n(-c2ccccc2)c2ccc(Cl)cc21	0	0	0	1	2616	3
COc1ccccc1NC1=C(Cl)C(=O)N(C2CCCCC2)C1=O	9	9	16	1	7468	-2
CS(=O)(=O)N1CCN(c2ccc(NC(=O)c3ccc(-c4ccc(Cl)cc4)o3)cc2)CC1	-2	-10	-6	13	17675*	-1
Cc1nn(Cc2ccc(Cl)c(Cl)c2)c(C)c1NC(=O)c1noc2c1CCCCC2	0	-9	?	19	17489*	-2
CCOC(=O)c1c[nH]c2c(C)cc(C)cc2c1=O	-1	-2	?	5	20267*	0
CN(C)c1ccc(/C=N/NC(=O)CCCCCNC(=O)c2ccccc2)cc1	0	-4	-2	58*	5365	17
CCOC(=O)c1sc(-c2ccc(Br)cc2)cc1N	-3	2	4	16	18598*	5
O=C(c1cccc(C(F)(F)F)c1)N1CCCCCC1	0	-16	0	-15	11586	5
Cc1ccnn1CCC(=O)N1CCCC(N2CCN(c3cccc(Cl)c3)CC2)C1 (stereo not drawn)	-1	-3	-1	19	5718	4
O=C1N[C@@H](Cc2ccccc2)C(=O)N1CCN1CCOCC1	-2	2	?	-1	22937*	1
CCOc1ccc(C(=O)OCC(=O)Nc2nc(OC)cc(OC)n2)cc1OCC	-2	-2	?	1	23423*	-1
Cc1[nH]c2ccccc2c1/C=C(\C#N)C(=O)NCc1ccccc1	7	-25	53*	10	11132	1
